# Out of some 5,500 compounds screened, about 2,000 (36%) were called active. Inconclusive results (about 18%) are left out. This is one part of the list. Values without a mark were called inactive. Cut-off read from the data, not from the text of the source: active = normalized growth mostly below about 0.91 (no sharp cut-off); inconclusive = no clear call, values can overlap the other calls; inactive = mostly above about 0.92.
# Experiment: chemical genetic growth profiling, strain panel (AID 1159580);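 note: tested at 20 µM; growth read once vehicle control cultures reached saturation at 30 °C; 1 = growth at the plate median or of vehicle wells; lower values mean less growth of the strain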
# Details: growth OD
smiles,measurement,setting,value
O=C(Oc1cc(O)cc2c1C[C@@H](OC(=O)c1cc(O)c(O)c(O)c1)[C@@H](c1cc(O)c(O)c(O)c1)O2)c1cc(O)c(O)c(O)c1,normalized growth,"S. cerevisiae deletion strains, locus YJL187C, strain SWE1, active compounds read low",1.02
same,normalized growth,"S. cerevisiae deletion strains, locus YJR043C, strain POL32, active compounds read low",0.13 (active)
same,normalized growth,"S. cerevisiae deletion strains, locus YJR066W, strain TOR1, active compounds read low",0.949
same,normalized growth,"S. cerevisiae deletion strains, locus YKL009W, strain mrt4, active compounds read low",1.02
same,normalized growth,"S. cerevisiae deletion strains, locus YKL068W, active compounds read low",0.985
same,normalized growth,"S. cerevisiae deletion strains, locus YKL085W, strain MDH1 (second series), active compounds read low",1.03
same,normalized growth,"S. cerevisiae deletion strains, locus YKL085W, strain MDH1, active compounds read low",1.03
same,normalized growth,"S. cerevisiae deletion strains, locus YKL160W, strain elf1, active compounds read low",1.01
same,normalized growth,"S. cerevisiae deletion strains, locus YKR001C, strain vps1, active compounds read low",0.599 (active)
same,normalized growth,"S. cerevisiae deletion strains, locus YKR026C, strain gcn3, active compounds read low",0.984
same,normalized growth,"S. cerevisiae deletion strains, locus YKR091W, strain srl3, active compounds read low",1.01
same,normalized growth,"S. cerevisiae deletion strains, locus YLL001W, strain dnm1, active compounds read low",1.01
same,normalized growth,"S. cerevisiae deletion strains, locus YLL026W, active compounds read low",1.01
same,normalized growth,"S. cerevisiae deletion strains, locus YLL041C, strain sdh2, active compounds read low",1.01
same,normalized growth,"S. cerevisiae deletion strains, locus YLR027C, strain aat2, active compounds read low",0.996
same,normalized growth,"S. cerevisiae deletion strains, locus YLR039C, strain RIC1, active compounds read low",0.233 (active)
same,normalized growth,"S. cerevisiae deletion strains, locus YLR058C, strain SHM2, active compounds read low",0.141 (active)
same,normalized growth,"S. cerevisiae deletion strains, locus YLR102C, strain apc9, active compounds read low",0.948
same,normalized growth,"S. cerevisiae deletion strains, locus YLR113W, strain HOG1, active compounds read low",1.06
same,normalized growth,"S. cerevisiae deletion strains, locus YLR221C, strain rsa3, active compounds read low",1.03
same,normalized growth,"S. cerevisiae deletion strains, locus YLR258W, strain gsy2, active compounds read low",1.01
same,normalized growth,"S. cerevisiae deletion strains, locus YLR262C, strain YPT6 (second series), active compounds read low",1.01
same,normalized growth,"S. cerevisiae deletion strains, locus YLR268W, strain sec22, active compounds read low",0.414 (active)
same,normalized growth,"S. cerevisiae deletion strains, locus YLR320W, strain mms22, active compounds read low",1.04
same,normalized growth,"S. cerevisiae deletion strains, locus YLR330W, strain CHS5, active compounds read low",0.613 (active)
same,normalized growth,"S. cerevisiae deletion strains, locus YLR342W, strain FKS1 (second series), active compounds read low",0.198 (active)
same,normalized growth,"S. cerevisiae deletion strains, locus YLR342W, strain FKS1, active compounds read low",1.04
same,normalized growth,"S. cerevisiae deletion strains, locus YLR357W, strain rsc2, active compounds read low",1.01
same,normalized growth,"S. cerevisiae deletion strains, locus YLR370C, strain arc18, active compounds read low",1.01
same,normalized growth,"S. cerevisiae deletion strains, locus YLR371W, strain rom2, active compounds read low",0.602 (active)
same,normalized growth,"S. cerevisiae deletion strains, locus YLR384C, strain iki3, active compounds read low",0.998
same,normalized growth,"S. cerevisiae deletion strains, locus YLR418C, strain cdc73, active compounds read low",0.341 (active)
same,normalized growth,"S. cerevisiae deletion strains, locus YML016C, strain PPZ1, active compounds read low",0.083 (active)
same,normalized growth,"S. cerevisiae deletion strains, locus YML032C, strain rad52, active compounds read low",0.857 (active)
same,normalized growth,"S. cerevisiae deletion strains, locus YML120C, strain ndi1, active compounds read low",1.01
same,normalized growth,"S. cerevisiae deletion strains, locus YML124C, strain tub3, active compounds read low",0.824 (active)
same,normalized growth,"S. cerevisiae deletion strains, locus YMR078C, strain ctf18, active compounds read low",0.938
same,normalized growth,"S. cerevisiae deletion strains, locus YMR125W, strain sto1, active compounds read low",0.985
same,normalized growth,"S. cerevisiae deletion strains, locus YMR129W, active compounds read low",1.01
same,normalized growth,"S. cerevisiae deletion strains, locus YMR205C, strain PFK2, active compounds read low",1.02
same,normalized growth,"S. cerevisiae deletion strains, locus YMR223W, strain ubp8, active compounds read low",0.666 (active)
same,normalized growth,"S. cerevisiae deletion strains, locus YMR231W, strain pep5, active compounds read low",0.981
same,normalized growth,"S. cerevisiae deletion strains, locus YMR307W, strain GAS1, active compounds read low",0.448 (active)
same,normalized growth,"S. cerevisiae deletion strains, locus YNL067W, strain RPL9B, active compounds read low",0.366 (active)
same,normalized growth,"S. cerevisiae deletion strains, locus YNL071W, strain lat1, active compounds read low",1.02
same,normalized growth,"S. cerevisiae deletion strains, locus YNL183C, strain NPR1, active compounds read low",0.943
same,normalized growth,"S. cerevisiae deletion strains, locus YNL209W, strain ssb2, active compounds read low",0.991
same,normalized growth,"S. cerevisiae deletion strains, locus YNL233W, strain BNI4, active compounds read low",0.455 (active)
same,normalized growth,"S. cerevisiae deletion strains, locus YNL248C, strain rpa49, active compounds read low",1.03
same,normalized growth,"S. cerevisiae deletion strains, locus YNL250W, strain rad50, active compounds read low",0.953
same,normalized growth,"S. cerevisiae deletion strains, locus YNL271C, strain bni1, active compounds read low",0.941
same,normalized growth,"S. cerevisiae deletion strains, locus YNL298W, strain CLA4, active compounds read low",0.948
same,normalized growth,"S. cerevisiae deletion strains, locus YNL307C, strain MCK1, active compounds read low",0.915
same,normalized growth,"S. cerevisiae deletion strains, locus YNL322C, strain KRE1 (second series), active compounds read low",1.01
same,normalized growth,"S. cerevisiae deletion strains, locus YNR049C, strain mso1, active compounds read low",1.03
same,normalized growth,"S. cerevisiae deletion strains, locus YNR052C, strain pop2, active compounds read low",0.436 (active)
same,normalized growth,"S. cerevisiae deletion strains, locus YOL012C, strain htz1",0.207
same,normalized growth,"S. cerevisiae deletion strains, locus YOL147C, strain pex11, active compounds read low",0.779 (active)
same,normalized growth,"S. cerevisiae deletion strains, locus YOR001W, strain rrp6, active compounds read low",1.02
same,normalized growth,"S. cerevisiae deletion strains, locus YOR061W, strain CKA2, active compounds read low",0.218 (active)
same,normalized growth,"S. cerevisiae deletion strains, locus YOR069W, strain VPS5, active compounds read low",0.182 (active)
same,normalized growth,"S. cerevisiae deletion strains, locus YOR070C, strain gyp1, active compounds read low",1
same,normalized growth,"S. cerevisiae deletion strains, locus YOR080W, strain dia2, active compounds read low",1.02
same,normalized growth,"S. cerevisiae deletion strains, locus YOR083W, strain WHI5, active compounds read low",0.999
same,normalized growth,"S. cerevisiae deletion strains, locus YOR106W, strain vam3, active compounds read low",0.989
same,normalized growth,"S. cerevisiae deletion strains, locus YOR136W, strain idh2, active compounds read low",0.795 (active)
same,normalized growth,"S. cerevisiae deletion strains, locus YOR144C, strain elg1, active compounds read low",0.814 (active)
same,normalized growth,"S. cerevisiae deletion strains, locus YOR184W, strain ser1, active compounds read low",0.445 (active)
same,normalized growth,"S. cerevisiae deletion strains, locus YOR231W, strain MKK1, active compounds read low",1.02
same,normalized growth,"S. cerevisiae deletion strains, locus YOR265W, strain rbl2, active compounds read low",1.02
same,normalized growth,"S. cerevisiae deletion strains, locus YOR270C, strain vph1, active compounds read low",1.06
same,normalized growth,"S. cerevisiae deletion strains, locus YOR290C, strain snf2, active compounds read low",0.988
same,normalized growth,"S. cerevisiae deletion strains, locus YOR316C, strain cot1, active compounds read low",0.947
same,normalized growth,"S. cerevisiae deletion strains, locus YPL051W, strain arl3, active compounds read low",1
same,normalized growth,"S. cerevisiae deletion strains, locus YPL055C, strain LGE1, active compounds read low",0.139 (active)
same,normalized growth,"S. cerevisiae deletion strains, locus YPL078C, strain atp4, active compounds read low",0.983
same,normalized growth,"S. cerevisiae deletion strains, locus YPL106C, strain sse1, active compounds read low",1.01
same,normalized growth,"S. cerevisiae deletion strains, locus YPL240C, strain hsp82, active compounds read low",1.01
same,normalized growth,"S. cerevisiae deletion strains, locus YPL256C, strain CLN2, active compounds read low",1.07
same,normalized growth,"S. cerevisiae deletion strains, locus YPR119W, strain clb2, active compounds read low",0.972
same,normalized growth,"S. cerevisiae deletion strains, locus YPR141C, strain kar3, active compounds read low",0.974
same,normalized growth,"S. cerevisiae deletion strains, locus YPR163C, strain tif3, active compounds read low",0.87 (active)
same,normalized growth,"S. cerevisiae deletion strains, locus YPR167C, strain met16, active compounds read low",0.847 (active)
same,normalized growth,"S. cerevisiae deletion strains, strain wtn01, active compounds read low",0.433 (active)
same,normalized growth,"S. cerevisiae strains, strain wild type, active compounds read low",0.0757 (active)

# Reference: PubChem BioAssay AID1159580 (chemical genetic matrix, 2015)
